Assay outcomes from PubChem BioAssay.
p53ts 39C kill: cytotoxicity in p53ts cells at nonpermissive temperature. hit rate 1.5% among 130,000. AID 902. Potency, µM (series often up to 46.1 µM), inactives show at the highest dose activity change, negative = cell killing, hits mostly cytotoxic. H1299-p53A138V viability at 39C, ATP luminescence, 24 h; also: % is scaled to controls: 0 for no effect and ±100 for the full control effect; nearly all actives have a fitted effect of over 55% in size
IkB sig inh: inhibitors of IkB signaling in ABC-DLBCL cells; hit rate 0.04% among 110,000; Potency, µM (top dose mostly 57.1 µM), without a hit: at the highest dose IkBa stabilization activation; AID 445; ABC-DLBCL IkBa-CBG/CBR dual luciferase ratio, 4 h; response scale: scaled: untreated 0%, proteasome inhibitor 100%; active = well fitted curve in the direction sought with a large enough effect in the signal ratio, not every such curve was filed as active; inconclusive = small, poorly fitted or top-dose-only effect, or a change in a side signal; the % refers to the signal ratio;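 also: the direction sought is a rising ratio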
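Luminescence ratio of IκBα-fused green versus native red beetle luciferase in OCI-Ly3 cells, 4 h post-doxycycline with compound; red signal alone, scaled from basal (0%) to zero light (-100%), flagged nonspecific or cytotoxic effects.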
p53ts 32C kill: p53ts cell cytotoxicity, permissive temperature; H1299-p53A138V at 32C, ATP luminescence viability, 24 h; Potency, µM (series often up to 46.1 µM), inactives show top-dose activity change, negative = cytotoxicity, actives largely listed as cytotoxic; hit rate 0.93% among 130,000; AID 924;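 also: 0% = DMSO and -100% = full killing by reference compound; nearly all actives have a fitted effect of over 55% in size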
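ATP-content luminescence (ATPlite) read-out after 24 h compound exposure at 32C in H1299-p53A138V cells (600/well). Tested up to 46 uM. Normalized to DMSO (0%) and 100 uM tamoxifen (100% killing); Hill-fit AC50.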
Imprint erasure: inducers of genomic imprint erasure in mouse ES cells; AID 1948; hit rate 0.02% among 110,000; Potency, µM (highest dose often 60.7 µM), for the others: at the top dose activity change, positive = activation, usual class: activators; mouse ES Peg3-LacZ reporter, beta-gal luminescence, 40 h
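Each well holds 300 Peg3LacZ-Neo (maternal) female ES cells incubated 40 h at 37C, 5% CO2. LacZ is measured by BetaGlo luminescence, with AC50 and maximum efficacy derived from dose-response curves.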
The depositor's hits bear a star; ? = inconclusive; · = no result shown; [ ] = dose if it differs, or a comment. A selection: hits, their analogues and other compounds. The true share with any hit is near 1.7%. Unless noted, calls follow the shape of the dose curve; as a rule, active = well fitted curve in the direction sought with a large enough effect; inconclusive = small, poorly fitted or top-dose-only effect, or another doubt; inactive = no such curve, though single readings can be large; an effect the other way counts as inactive or inconclusive. Potency is read from the fitted curve at half-maximal effect.

SMILES | p53ts 39C kill | IkB sig inh | p53ts 32C kill | Imprint erasure
CCc1ccc(-c2cn3nc(CC)sc3n2)cc1 | 6.3µM* | 73% | 13µM* | -12%[10.9 µM]
C[C@H]1[C@H](C)CC[C@@]2(C(=O)O)CC[C@]3(C)C(=CC[C@H]4[C@@]5(C)C[C@@H](O)[C@H](O)[C@@](C)(CO)[C@@H]5CC[C@@]43C)[C@@H]12 | · | -1%[11.4 µM] | · | ·
CN(C)c1ccc(-c2cc(N(C)Cc3ccco3)ncn2)cc1 | 13µM* | -2%[11.4 µM] | 13µM* | -39%
Cc1ccc(C2c3c(-c4ccccc4O)n[nH]c3C(=O)N2CCc2ccccc2)cc1 (stereo unspecified) | 32µM* | ? | 13µM* | -23%[10.9 µM]
CCOc1ccc(-c2nnc(-c3ccccc3)o2)cc1 | -12% | · | ? | ·
FC(F)(F)c1cccc(N2CCN(c3nc4ccccc4n4cnnc34)CC2)c1 | 16µM* | ? | -2% | -8%[10.9 µM]
CCOc1ccc(NC(=O)N2CC3CCCN3c3ccccc32)cc1 (stereo unspecified) | 6% | ? | 12% | -8%[10.9 µM]
O=C(O)CCCc1ccc2ccccc2c1 | 2%[9.22 µM] | -3%[11.4 µM] | -5%[9.22 µM] | -12%[10.9 µM]
Cc1ccc(S(=O)(=O)NCc2cn3c(C)csc3n2)cc1 | 11% | 0% | -3% | -10%
Cn1ccc2cc(NC(=O)Nc3cccnc3)ccc21 | 16µM* | 0% | ? | -24%
COc1cc(OC)c(NC(=O)CCCn2nc(C)c3sc4ccccc4c3c2=O)cc1Cl | 13µM* | 0% | -26% | -22%[10.9 µM]
COc1ccccc1/C=N/Nc1nncc2ccccc12 | -8% | · | ? | ·
c1ccc(-c2nnc3sc(-c4ccncc4)nn23)cc1 | 4% | -3% | 8% | -11%
CCN(CC)CCCCNC(=O)c1ccc(Cc2nc3ccccc3[nH]2)cc1 | 6% | · | -1% | ·
O=S(=O)(c1ccc2c(c1)OCCO2)N1CCN(c2nc3ccccc3s2)CC1 | -11% | 4% | -8% | -6%
CCN(CC)c1ccc2c(C)cc(=O)oc2c1 | -6% | -3% | -2%[1.84 µM] | -5%
Cc1nn2cc(-c3ccccc3)nc2s1 | 10µM* | ? | 10µM* | -86%
COc1ccccc1CNc1nc(-c2ccc(N(C)C)cc2)nc2ccccc12 | 20µM* | 8%[11.4 µM] | ? | -35%
CCCCOc1ccccc1CC1C(=O)Nc2ccc(Br)cc21 (stereo unspecified) | 13µM* | -3% | ? | -20%[10.9 µM]
COC(=O)c1ccc(C(NC(=O)OCc2ccccc2)/C(F)=C/[C@@H](C)C(=O)NCc2ccc(-c3ccccc3)cc2)cc1 (stereo partly specified) | -3% | · | -2% | -14%
O=C(Nc1cccnc1)Nc1ccc(F)c(Cl)c1 | -25% | -3% | ? | -18%
CC(C)c1ccc(NC(=O)c2ccc3c(c2)CCN3S(=O)(=O)c2ccccc2)cc1 | -24% | -2% | -6% | -21%[10.9 µM]
O=C(c1cc(C(F)(F)F)cc(C(F)(F)F)c1)N1CCC2(CC1)CCN(c1ccncc1)CC2 | -26% | -1%[11.4 µM] | -9% | ·
COc1ccc(NC(=O)c2sc3nc(-c4cc5ccc(OC)cc5oc4=O)[nH]c(=O)c3c2C)cc1 | 2% | 0% | -11% | -11%[10.9 µM]
COc1cccc(CNC(=O)CCn2c(=O)c3cccn3c3ccc(F)cc32)c1OC | ? | 0% | 12% | -9%[10.9 µM]
SMILES | p53ts 39C kill | IkB sig inh | p53ts 32C kill | Imprint erasure
CCc1cccc(NC(=O)c2oc3ccc4c(c3c2C)C(=O)CC(C)(C)O4)c1 | 6.3µM* | -3% | ? | -26%[10.9 µM]
Clc1ccc2nc(-c3ccccc3)[nH]c2c1 | 13µM* | · | 10µM* | -89%
Cc1cccc(Cc2c(C)nc3nc(SCC(=O)NC4CCCCC4)nn3c2C)c1 | -18% | ? | 4% | -12%[10.9 µM]
CN(C)C(=O)c1ccc(-c2nccc(NCc3cccs3)n2)cc1 | -13% | -1%[11.4 µM] | 6% | ?
O=C(NCCc1ccccc1)c1ccc2c(c1)nc1n2CCOC1 | 10µM* | -3% | 13µM* | -25%[10.9 µM]
O=C(NCc1ccccc1)c1nc(S(=O)(=O)Cc2ccc(F)cc2)ncc1Cl | 5µM* | ? | 16µM* | -25%[10.9 µM]
COc1ccccc1Nc1nn2c(=O)c3ccc(C(=O)NCc4ccc(F)cc4)cc3nc2s1 | 3.2µM* | -1% | 3.2µM* | -36%[10.9 µM]
N[C@@H](C(=O)O)[C@@H]1C[C@H]1C(=O)O | · | 0% | · | ·
S=C(S)NCCCn1ccnc1 | 10%[9.22 µM] | 0%[11.4 µM] | 6%[9.22 µM] | -10%[10.9 µM]
CN(Cc1ccccc1)C(=O)CSc1c2c(nc3ccc(Cl)cc13)CCCC2 | ? | ? | 22µM* | 3%[10.9 µM]
O=C(/C=C/c1cn(CC(O)CN2CCCCCC2)c2ccccc12)c1ccccc1 (stereo unspecified) | ? | ? | -13% | -11%[10.9 µM]
CCC12CN3CC(CC)(CN(C1)C3c1c[nH]c3ccccc13)C2=O (stereo unspecified) | 6% | 6% | -2% | 4%[10.9 µM]
Cc1cc(C)cc(N(CC(=O)O)S(=O)(=O)c2cccnc2)c1 | -5% | 4% | 1% | -4%
COc1cccc2sc(Nc3nnc(-c4ccccc4Cl)o3)nc12 | 13µM* | ? | ? | -49%
CC(=O)c1sc(Nc2nc3ccc(F)cc3s2)nc1C | ? | ? | 20µM* | -47%
C/C(CCN1CCCCc2nc(C)c(C)cc21)=N\OC[C@@H](C)[C@H](OCc1ccccc1)C(C)C | 2%[9.22 µM] | · | 1%[9.22 µM] | ·
COC(=O)c1ccc(OCC(=O)c2ccc(O)cc2O)cc1 | 13µM* | ? | 13µM* | -59%
CC(=O)c1ccc(S(=O)(=O)Nc2ccc(-c3ccc(N4CCCCC4)nn3)cc2)cc1 | 4µM* | ? | ? | 5%[10.9 µM]
COc1ccc(NS(=O)(=O)c2ccc3[nH]c4c(c3c2)CCCC4)cc1Cl | · | · | 6% | ·
Oc1[nH]c2ccccc2c1C=Nc1ccc2c(c1)OCCO2 | 13µM* | ? | ? | -75%
CCCCC(=O)Nc1c(C(=O)N2CCN(c3ccccc3)CC2)oc2ccccc12 | 16µM* | ? | 17% | -3%[10.9 µM]
C[C@@]1(CO)[C@H](O)CC[C@]2(C)[C@@H]1CC[C@H]1C[C@H]3C[C@]12CC[C@]3(O)COC(=O)CN | 18%[9.22 µM] | -1%[11.4 µM] | 3%[9.22 µM] | 8%[10.9 µM]
CC1(COc2ccc(C[C@H]3SC(=O)NC3=O)cc2)CCCCC1 | 40µM* | ? | ? | -2%
COc1ccccc1N1CCN(C(=O)CCS(=O)(=O)c2cc(Br)cc3c2N(C(=O)C2CC2)CC3)CC1 | -10% | ? | 13% | -7%[10.9 µM]
Cc1ccn2c(Nc3ccccc3)c(-c3c[nH]c4ccccc34)nc2c1 | 16µM* | ? | -22% | -8%[10.9 µM]
COc1ccc(C(=O)NCC(c2cccnc2)N2CCN(c3ccccc3)CC2)cc1OC (stereo unspecified) | ? | 2% | 10µM* | -91%
Nc1nc(N)nc(CC(=O)O)n1 | 7%[9.22 µM] | 1%[11.4 µM] | 0%[9.22 µM] | -9%[10.9 µM]
COc1ccc(NC(=O)c2c(C)oc3ccc(O)c(CN4CCC(C)CC4)c23)cc1Cl | 32µM* | ? | -6% | -7%[10.9 µM]
COc1ccc(N(Cc2ccccc2)C(=O)c2nc(S(C)(=O)=O)ncc2Cl)cc1 | 4µM* | ? | 7.9µM* | -38%[10.9 µM]
CC(C)c1ccc(NS(=O)(=O)c2ccc3nc(-c4ccccc4)[nH]c3c2)cc1 | 20µM* | ? | ? | -12%[10.9 µM]
